Experimental findings from PubChem BioAssay (Tox21) are described below.

The nature of experiment [1]: qHTS assay to identify small molecule agonists of the sonic hedgehog signaling (Shh) pathway (AID 1259368; calls by dose curve;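 further: NIH/3T3-derived 3T3Gli1-Luc cells carrying a stable Gli1-driven firefly luciferase reporter; series mostly up to about 92 µM; nearly all actives have a fitted effect of over 15% in size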). Summed up:
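Hedgehog pathway agonism scored by increased firefly luciferase luminescence in 3T3Gli1-Luc cells treated 24 hr at 37 C; detection used a 30 min room-temperature reagent incubation.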
For orientation: qHTS replaces the single test concentration by a dilution series.

A short description of experiment [2]: qHTS assay to identify small molecule antagonists of the sonic hedgehog signaling (Shh) pathway (AID 1259369; calls by dose curve; further: nearly all actives have a fitted effect of over 45% in size; further: potency means the concentration at half of the fitted maximal effect). In outline: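 NIH/3T3 stable Gli1-Luc clone, 2,000 cells/well, 4hr settle; cpd + conditioned medium 24hr; Luc reagent 30min RT; luminescence.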
Experiment [3] addresses Estrogen receptor beta (Homo sapiens) (UniProt Q92731). Kind of experiment: qHTS assay to identify small molecule agonists of the estrogen receptor beta (ER-beta) signaling pathway (AID 1259377; active means well fitted activation curve with a large enough effect in the signal ratio in the repeat runs, not every such curve was filed as active; the % refers to the signal ratio). In outline: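 Beta-lactamase reporter readout: fluorescence of LiveBLAzer B/G FRET substrate after 2 h at room temperature, following 16 h compound treatment of ER-beta-UAS-bla HEK293T cells at 37C in 2% charcoal-stripped FBS medium.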

The nature of experiment [4]: qHTS assay to identify small molecule agonists of the androgen receptor (AR) signaling pathway in the presence of an antagonist - cell viability counter screen (AID 1259379). Further: nearly all actives have a fitted effect of over 25% in size. Further: potency means the concentration at half of the fitted maximal effect. In outline: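 MDA-kb2 viability measured by CellTiter-Fluor fluorescence in the same wells as the luciferase signal; nilutamide 3.0uM final; 15-point compound titration; 16 hr at 37C.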
Experiment [5] can be described thus: qHTS assay to identify small molecule agonists of the estrogen receptor beta (ER-beta) signaling pathway - cell viability counter screen (AID 1259380). Further: nearly all actives have a fitted effect of over 30% in size. Further: potency means the concentration at half of the fitted maximal effect. Summed up:
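Measured: luminescence from CellTiter-Glo after 30 min at room temperature, added to wells already read for the LiveBLAzer FRET reporter (2 hr substrate); ER-beta-UAS-bla HEK293T cells had 16 hr compound treatment at 37C, 5% CO2.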

The nature of experiment [6]: qHTS assay to identify small molecule antagonists of the estrogen receptor beta (ER-beta) signaling pathway - cell viability counter screen (AID 1259382). Further: series mostly up to about 92 µM; nearly all actives have a fitted effect of over 55% in size. Summed up: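 Readout: luminescence, CellTiter-Glo, same wells as bla assay. System: ER-beta-UAS-bla GripTite HEK293T, 2% charcoal-stripped FBS. Exposure: compounds plus 1nM 17-beta-estradiol, 16 hr, 37C.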
Experiment [7] addresses Estrogen receptor (Homo sapiens) (UniProt P03372). Put plainly: qHTS assay to identify small molecule agonists of the estrogen receptor alpha (ER-alpha) signaling pathway in the presence of an antagonist (AID 1259383; calls by dose curve; further: top concentration of the series differs between compounds; nearly all actives have a fitted effect of over 15% in size). Summed up:
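Quantitative HTS confirmation: compounds titrated at 15 concentrations onto estrogen-deprived VM7Luc4E2 cells carrying a four-ERE luciferase construct, with ICI-182,780 present at 10.0nM final. Signal is luminescence after 22hr exposure.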

Experiment [8] in a line: qHTS assay to identify small molecule agonists or antagonists of the thyroid stimulating hormone receptor (TSHR) signaling pathway - wild type cell line counter screen (AID 1259384; calls by dose curve). In outline:
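Wild-type Hek293 cells, 800/well, 18 h at 37C, then compound with Ro20-1724 for 30 min RT. cAMP by HTRF (cAMP-d2/anti-cAMP cryptate), 1 h RT, fluorescence read. 15 concentrations, triplicates.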

Experiment [9] deals with Thyrotropin receptor (Homo sapiens) (UniProt P16473). Kind of experiment: qHTS assay to identify small molecule antagonists of the thyroid stimulating hormone receptor (TSHR) signaling pathway (AID 1259385; calls by dose curve; further: nearly all actives have a fitted effect of over 20% in size). In outline:
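TSHR-HEK293 cells (800/well) plated 18 h, then compounds with Ro20-1724 and TSH at 1.5 ng/mL final, 30 min at room temperature. cAMP quantified by HTRF (cAMP-d2/anti-cAMP-cryptate, 1 h); 15 concentrations in triplicate.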

Experiment [10] can be described thus: qHTS assay to identify small molecule agonists of the estrogen receptor alpha (ER-alpha) signaling pathway in the presence of an antagonist - cell viability counter screen (AID 1259386).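 Further: cells exposed to compounds for 22 h at 37 °C before the viability read; nearly all actives have a fitted effect of over 30% in size.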 Further: potency means the concentration at half of the fitted maximal effect. In outline:
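The test measures whether compounds kill ER-alpha reporter cells (VM7Luc4E2) under antagonist co-treatment (ICI-182,780, 10.0nM). Fluorescence from CellTiter-Fluor is read after a 22hr exposure.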

Experiment [11] deals with Progesterone receptor (Homo sapiens) (UniProt P06401). Kind of experiment: qHTS assay to identify small molecule agonists of the progesterone receptor (PR) signaling pathway (AID 1346784; calls by dose curve; further: nearly all actives have a fitted effect of over 30% in size). In outline:
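HEK 293T PR-UAS-bla reporter cells, 2% charcoal-stripped FBS; 6 hr settle at 37C/5% CO2, compound (DMSO) 16 hr, LiveBLAzer B/G FRET substrate 2 hr RT, fluorescence intensity read.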

The target is the same in experiment [12]. Put plainly: qHTS assay to identify small molecule antagonists of the progesterone receptor (PR) signaling pathway (AID 1346795; active means well fitted inhibition curve with a large enough effect in the signal ratio in the repeat runs, not every such curve was filed as active; the % refers to the signal ratio; further: potency means the concentration at half of the fitted maximal effect). In outline:
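Beta-lactamase reporter, HEK293T PR-UAS-bla line; 2% charcoal-stripped FBS; 6 hr pre-incubation, 37C/5% CO2. Compound + R5020 1 nM final, 16 hr. LiveBLAzer B/G FRET substrate, 2 hr RT; fluorescence intensity read.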

Experiment [13] is described as follows: qHTS assay to identify small molecule antagonists of the progesterone receptor (PR) signaling pathway - cell viability counter screen (AID 1346798). Further: series mostly up to about 92 µM; nearly all actives have a fitted effect of over 50% in size. Summed up:
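Luminescence readout (CellTiter-Glo, 30 min, RT) of viability in PR-UAS-bla HEK293T cells exposed to compound and R5020 agonist for 16 hr at 37C, 5% CO2; run in the same wells as the beta-lactamase reporter read.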

Experiment [14] is described as follows: qHTS assay to identify small molecule agonists of the progesterone receptor (PR) signaling pathway - cell viability counter screen (AID 1346799; calls by dose curve; further: nearly all actives have a fitted effect of over 45% in size). Summed up:
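HEK293T PR-UAS-bla, 3,000 cells/well, 2% charcoal-stripped FBS; 6 h settle, compound 16 h at 37C/5% CO2; LiveBLAzer 2 h RT, then CellTiter-Glo 30 min RT, luminescence read.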

The nature of experiment [15]: qHTS assay to identify small molecule antagonists of the TGF-beta/Smad signaling pathway - cell viability counter screen (AID 1346824). Further: nearly all actives have a fitted effect of over 50% in size. In outline:
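SBE-bla HEK 293T cells, incubated overnight, then compound plus 0.25 ng/mL TGF-beta1 (stock added) for 5 hr at 37 C. Viability was read in the same wells by CellTiter-Glo luminescence after 30 min at room temperature.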

Experiment [16] is described as follows: qHTS assay to identify small molecule agonists of the TGF-beta/Smad signaling pathway - cell viability counter screen (AID 1346829). Further: top concentration of the series differs between compounds; nearly all actives have a fitted effect of over 45% in size. In outline: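 HEK 293T SBE-bla line, 5 hr compound exposure at 37 C, multiplexed CellTiter-Glo viability read by luminescence.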
Experiment [17] in a line: qHTS assay to identify small molecule agonists of the TGF-beta/Smad signaling pathway (AID 1346859; active means well fitted activation curve with a large enough effect in the signal ratio in the repeat runs, not every such curve was filed as active; the % refers to the signal ratio; further: series mostly up to about 77 µM). Summed up: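 Read-out: fluorescence at 460 and 530 nm (405 nm excitation) after a 2 hr room-temperature incubation with beta-lactamase FRET substrate. SBE-bla HEK 293T cells had been treated with test compounds for 5 hr at 37 C.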
Experiment [18] deals with Thyrotropin-releasing hormone receptor (Homo sapiens) (UniProt P34981). Kind of experiment: qHTS assay to identify small molecule antagonists of the thyrotropin-releasing hormone receptor (TRHR) signaling pathway (AID 1346877; active means well fitted inhibition curve with a large enough effect in the repeat runs, not every such curve was filed as active; further: series mostly up to about 51 µM). In outline: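 Overnight-plated (18 h, 37 °C) HEK293 cells expressing TRHR were dye-loaded 2 h, treated with compound, then stimulated with TRH at 1 nM final. Fluorescence intensity was captured every second for 3 min.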

The target of experiment [19] is Estrogen receptor beta (Homo sapiens) (UniProt Q92731). Kind of experiment: qHTS assay to identify small molecule antagonists of the estrogen receptor beta (ER-beta) signaling pathway (AID 1259378; active means well fitted inhibition curve with a large enough effect in the signal ratio in the repeat runs, not every such curve was filed as active; the % refers to the signal ratio). Summed up: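 ER-beta-UAS-bla HEK293T cells in 2% charcoal-stripped FBS medium treated with compound plus 1nM final 17-beta-estradiol for 16 hr at 37C. Beta-lactamase reporter read by FRET substrate fluorescence after 2 hours at room temperature.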

Experiment [20] addresses Androgen receptor (Homo sapiens) (UniProt P10275). Put plainly: qHTS assay to identify small molecule agonists of the androgen receptor (AR) signaling pathway in the presence of an antagonist (AID 1259381; calls by dose curve; further: nearly all actives have a fitted effect of over 15% in size). Summed up:
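Luminescent ONE-Glo read, 30min at room temperature, follows 16hr compound exposure (15 concentrations) of MDA-kb2 cells at 37C, 0% CO2, with nilutamide added at 3.0uM final.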

The structures appear in SMILES notation. “And” between values parts separate entries of the source, which are not always exact repeats. Equal values may be shown once. Results filed as inconclusive are left out. Some structures have more than one record in an assay (separate samples or runs), and their calls can disagree. The source made the active and inactive calls. Unless noted, the call rests on the fitted dose curve; in most records, active means well fitted curve in the direction sought with a large enough effect in the repeat runs; inconclusive means weak or mixed curves; inactive means no such curve, though single readings can be large; an effect the other way counts as inactive or inconclusive.

Sequence of Thyrotropin receptor (Homo sapiens) (P16473 whole entry, looked up): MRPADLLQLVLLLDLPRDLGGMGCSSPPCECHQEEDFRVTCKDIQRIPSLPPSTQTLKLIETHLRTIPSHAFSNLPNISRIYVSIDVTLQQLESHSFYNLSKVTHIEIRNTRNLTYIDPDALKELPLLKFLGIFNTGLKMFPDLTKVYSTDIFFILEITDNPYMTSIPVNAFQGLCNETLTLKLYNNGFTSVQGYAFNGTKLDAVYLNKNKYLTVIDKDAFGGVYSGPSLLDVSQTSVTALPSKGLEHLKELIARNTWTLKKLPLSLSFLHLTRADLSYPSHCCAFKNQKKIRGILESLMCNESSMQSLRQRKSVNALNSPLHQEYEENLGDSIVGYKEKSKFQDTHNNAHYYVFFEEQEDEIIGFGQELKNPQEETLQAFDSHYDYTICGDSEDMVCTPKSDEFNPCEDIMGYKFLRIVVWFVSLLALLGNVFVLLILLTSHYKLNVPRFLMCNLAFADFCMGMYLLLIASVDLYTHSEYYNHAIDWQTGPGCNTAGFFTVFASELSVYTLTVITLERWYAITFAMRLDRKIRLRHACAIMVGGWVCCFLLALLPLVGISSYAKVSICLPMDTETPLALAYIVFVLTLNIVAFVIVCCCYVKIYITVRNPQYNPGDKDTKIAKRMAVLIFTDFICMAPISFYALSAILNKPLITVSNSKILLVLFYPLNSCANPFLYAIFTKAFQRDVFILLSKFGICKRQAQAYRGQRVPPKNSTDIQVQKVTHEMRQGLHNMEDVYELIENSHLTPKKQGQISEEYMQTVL
Sequence of Estrogen receptor (Homo sapiens) (P03372 whole entry, looked up): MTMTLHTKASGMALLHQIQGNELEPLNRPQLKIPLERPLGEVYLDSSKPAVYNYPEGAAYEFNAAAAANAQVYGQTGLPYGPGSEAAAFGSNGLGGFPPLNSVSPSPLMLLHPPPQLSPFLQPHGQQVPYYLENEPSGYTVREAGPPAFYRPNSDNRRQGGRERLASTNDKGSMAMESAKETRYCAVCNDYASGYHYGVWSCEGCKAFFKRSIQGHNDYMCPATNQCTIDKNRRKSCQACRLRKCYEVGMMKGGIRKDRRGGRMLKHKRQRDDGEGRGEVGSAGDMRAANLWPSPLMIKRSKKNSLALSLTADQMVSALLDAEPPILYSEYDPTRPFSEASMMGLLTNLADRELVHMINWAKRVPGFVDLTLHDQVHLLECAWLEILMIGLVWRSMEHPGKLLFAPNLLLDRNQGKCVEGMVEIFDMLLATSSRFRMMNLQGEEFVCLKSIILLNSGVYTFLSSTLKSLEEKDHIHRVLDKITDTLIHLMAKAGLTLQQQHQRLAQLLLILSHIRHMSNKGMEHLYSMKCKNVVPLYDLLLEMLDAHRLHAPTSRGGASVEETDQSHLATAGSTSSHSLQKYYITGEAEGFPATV
Sequence of Thyrotropin-releasing hormone receptor (Homo sapiens) (P34981 whole entry, looked up): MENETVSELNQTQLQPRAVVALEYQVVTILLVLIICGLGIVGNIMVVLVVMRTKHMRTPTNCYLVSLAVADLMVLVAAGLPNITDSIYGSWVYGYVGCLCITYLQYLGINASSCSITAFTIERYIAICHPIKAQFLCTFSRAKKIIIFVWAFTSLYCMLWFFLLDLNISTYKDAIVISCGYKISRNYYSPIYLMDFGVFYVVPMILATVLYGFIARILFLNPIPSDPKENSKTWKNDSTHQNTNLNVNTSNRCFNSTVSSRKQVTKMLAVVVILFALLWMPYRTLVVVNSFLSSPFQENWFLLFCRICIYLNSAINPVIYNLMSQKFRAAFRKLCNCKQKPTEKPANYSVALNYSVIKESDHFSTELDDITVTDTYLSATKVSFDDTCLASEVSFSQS
Sequence of Progesterone receptor (Homo sapiens) (P06401 whole entry, looked up): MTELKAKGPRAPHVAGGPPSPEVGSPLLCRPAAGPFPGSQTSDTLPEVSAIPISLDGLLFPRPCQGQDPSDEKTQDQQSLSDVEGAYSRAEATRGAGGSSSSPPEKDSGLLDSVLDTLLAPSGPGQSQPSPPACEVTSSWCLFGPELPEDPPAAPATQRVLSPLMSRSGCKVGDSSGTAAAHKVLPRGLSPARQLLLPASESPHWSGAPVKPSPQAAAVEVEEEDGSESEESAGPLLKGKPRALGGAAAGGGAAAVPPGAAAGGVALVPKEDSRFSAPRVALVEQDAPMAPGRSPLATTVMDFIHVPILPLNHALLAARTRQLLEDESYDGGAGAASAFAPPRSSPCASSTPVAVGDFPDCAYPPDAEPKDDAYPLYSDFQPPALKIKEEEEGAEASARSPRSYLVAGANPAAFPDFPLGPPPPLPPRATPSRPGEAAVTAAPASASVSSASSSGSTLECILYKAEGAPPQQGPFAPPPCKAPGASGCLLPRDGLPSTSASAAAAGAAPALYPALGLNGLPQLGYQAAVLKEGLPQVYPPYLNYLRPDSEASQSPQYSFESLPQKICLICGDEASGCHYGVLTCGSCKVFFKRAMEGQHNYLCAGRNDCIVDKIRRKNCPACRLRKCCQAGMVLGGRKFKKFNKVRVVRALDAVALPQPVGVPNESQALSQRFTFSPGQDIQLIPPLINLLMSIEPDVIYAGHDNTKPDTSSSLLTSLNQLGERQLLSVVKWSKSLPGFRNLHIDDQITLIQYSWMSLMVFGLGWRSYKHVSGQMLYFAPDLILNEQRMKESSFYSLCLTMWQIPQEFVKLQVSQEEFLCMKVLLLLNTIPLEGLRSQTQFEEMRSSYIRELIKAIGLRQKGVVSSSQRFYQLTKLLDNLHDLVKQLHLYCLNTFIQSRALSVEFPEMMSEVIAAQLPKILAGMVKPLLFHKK
Sequence of Estrogen receptor beta (Homo sapiens) (Q92731 whole entry, looked up): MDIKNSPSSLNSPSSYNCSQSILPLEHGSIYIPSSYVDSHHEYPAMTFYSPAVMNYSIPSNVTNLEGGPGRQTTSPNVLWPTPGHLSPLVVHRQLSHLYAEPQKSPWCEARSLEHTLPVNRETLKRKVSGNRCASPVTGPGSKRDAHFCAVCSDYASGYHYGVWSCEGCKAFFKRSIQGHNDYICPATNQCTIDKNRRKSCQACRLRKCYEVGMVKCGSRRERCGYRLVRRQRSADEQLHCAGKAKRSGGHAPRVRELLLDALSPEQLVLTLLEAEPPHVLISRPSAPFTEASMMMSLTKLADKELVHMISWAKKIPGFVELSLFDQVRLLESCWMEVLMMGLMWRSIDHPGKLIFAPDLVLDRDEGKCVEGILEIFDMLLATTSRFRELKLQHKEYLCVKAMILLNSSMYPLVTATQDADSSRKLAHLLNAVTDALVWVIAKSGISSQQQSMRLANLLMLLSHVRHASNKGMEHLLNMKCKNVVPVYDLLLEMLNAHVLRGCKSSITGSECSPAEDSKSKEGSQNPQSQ
Sequence of Androgen receptor (Homo sapiens) (P10275 whole entry, looked up): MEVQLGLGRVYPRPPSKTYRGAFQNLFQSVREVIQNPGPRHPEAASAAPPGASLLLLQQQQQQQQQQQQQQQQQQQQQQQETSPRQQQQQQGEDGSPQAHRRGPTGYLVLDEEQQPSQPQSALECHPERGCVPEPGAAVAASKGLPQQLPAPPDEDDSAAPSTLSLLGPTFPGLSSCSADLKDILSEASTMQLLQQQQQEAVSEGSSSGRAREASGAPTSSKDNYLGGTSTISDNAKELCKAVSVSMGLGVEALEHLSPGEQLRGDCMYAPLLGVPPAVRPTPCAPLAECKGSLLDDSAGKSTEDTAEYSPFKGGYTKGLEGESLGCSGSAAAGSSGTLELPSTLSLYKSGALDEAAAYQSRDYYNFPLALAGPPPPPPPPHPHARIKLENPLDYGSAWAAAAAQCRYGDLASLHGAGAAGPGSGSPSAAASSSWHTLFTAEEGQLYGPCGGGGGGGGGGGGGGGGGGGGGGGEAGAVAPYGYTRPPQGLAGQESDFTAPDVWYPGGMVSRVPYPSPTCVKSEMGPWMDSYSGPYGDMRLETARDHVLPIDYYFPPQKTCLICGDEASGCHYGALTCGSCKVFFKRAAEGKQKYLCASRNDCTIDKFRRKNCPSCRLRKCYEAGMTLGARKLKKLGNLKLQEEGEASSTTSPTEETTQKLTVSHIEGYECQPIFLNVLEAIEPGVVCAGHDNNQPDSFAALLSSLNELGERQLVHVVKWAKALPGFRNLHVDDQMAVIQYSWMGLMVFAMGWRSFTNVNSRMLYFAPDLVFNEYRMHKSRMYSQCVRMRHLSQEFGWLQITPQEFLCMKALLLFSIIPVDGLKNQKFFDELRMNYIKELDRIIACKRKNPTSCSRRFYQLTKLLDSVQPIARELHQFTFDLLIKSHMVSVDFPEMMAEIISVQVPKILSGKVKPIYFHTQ

As for `CC(C)NC(C)C`, the Potency result in [1], in experiment [2], in experiment [3], in experiment [4], in [5] and in experiment [6] was “inactive” each time. For the same compound, the Potency entry in experiment [7], in experiment [10], in experiment [11], in experiment [12], in experiment [13] and in experiment [14] was “inactive” in each case. Moreover, the Potency result in [15], in experiment [16] and in experiment [18] was “inactive” in each case. Also, the call in [8], in experiment [9] and in experiment [17] was inactive.

In the case of `Nc1ccncc1`, the Potency result in [1], in experiment [2], in experiment [3], in experiment [19], in experiment [4] and in experiment [5] was “inactive” in each case. In addition, the Potency entry in [20], in experiment [6], in experiment [7], in experiment [10], in [12] and in experiment [13] was “inactive” in each case. Further, the Potency entry in experiment [14], in experiment [15], in [16] and in experiment [18] was “inactive” throughout. Further, the result in experiment [8], in experiment [9] and in experiment [17] was inactive.

For the compound `C#CCOS(=O)OC1CCCCC1Oc1ccc(C(C)(C)C)cc1` (centres undefined), the Potency result in [1], in experiment [3], in [6], in experiment [7], in experiment [13] and in experiment [15] was “inactive” throughout. For the same compound, the Potency result in experiment [16] and in [18] was “inactive” each time. The Potency in experiment [2] is 687 nM (active) and 2.17 µM (active); in experiment [4] it was 5.45 µM (active); in experiment [5] it was 27.3 µM (active); in experiment [10] it was 30.7 µM (active) and 48.6 µM (active). Also, the call in experiment [8], in [9] and in experiment [17] was inactive.

In the case of `Cc1cc(C)cc(C)c1`, the Potency entry in [1], in experiment [2], in [3], in experiment [19], in experiment [4] and in experiment [5] was “inactive” each time. Moreover, the Potency entry in [6], in experiment [10], in [11], in experiment [12], in experiment [13] and in experiment [14] was “inactive” throughout. The Potency entry in [15], in experiment [16] and in [18] was “inactive” each time. Also, the call in [8], in [9] and in experiment [17] was inactive.

For `CNC(=O)N(C)c1nnc(C(C)(C)C)s1`, the Potency result in experiment [1], in experiment [2], in [3], in experiment [4], in [5] and in [6] was “inactive” in each case. In addition, the Potency result in [7], in [10], in experiment [11], in [12], in [13] and in experiment [14] was “inactive” each time. Further, the Potency result in experiment [15], in [16] and in experiment [18] was “inactive” throughout. Further, the result in experiment [8], in experiment [9] and in experiment [17] was inactive.

For `Oc1cc(Cl)c(Cl)cc1Cl`, the Potency entry in experiment [1], in [2], in experiment [3], in [19], in experiment [4] and in [6] was “inactive” in each case. Also, the Potency result in experiment [10], in [11], in [13], in experiment [15], in experiment [16] and in experiment [18] was “inactive” in each case. Moreover, the compound was called inactive in [8], in experiment [9] and in experiment [17]. In [12], the Potency is 60.6 µM (active) and inactive and 54.5 µM (active).

Take `Nc1ccc(Cl)c(Cl)c1`: the Potency entry in experiment [1], in [2], in experiment [3], in experiment [4], in [5] and in [6] was “inactive” in each case. The Potency entry in experiment [10], in experiment [13], in [14], in [15], in experiment [16] and in experiment [18] was “inactive” in each case. Besides, the outcome in [8], in experiment [9] and in experiment [17] was inactive.
